{
  "source": "PubChem BioAssay AID485284",
  "about": "(NMMLSC, 2010)",
  "note": "Results with a measured potency or affinity are listed apart.",
  "data": [
    {"assay": "loss of vesicle association with mouse CD8+ T cells – mouse 2C CD8+ T cells, flow cytometry, dose response (AID 485284);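 further: drosophila derived vesicles carrying Ld MHC with QL9 peptide plus B7-1 and ICAM-1; vesicle binding seen as anti-B7-1 PE fluorescence on CD8 gated cells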", "conditions": "2C mouse CD8+ T cell-exosome binding; at 45 µM (top of the series)", "units": {"binding remaining, % of control": "%"}, "values": [
      {"smiles": "O=C(NNS(=O)(=O)c1ccc2ccccc2c1)c1cccs1", "binding remaining, % of control": 42.6},
      {"smiles": "O=C(N/N=C/c1cccc(OCc2ccccc2)c1)c1ccc(Br)cc1", "binding remaining, % of control": 63.5},
      {"smiles": "Cc1c(NS(=O)(=O)CC23CCC(CC2=O)C3(C)C)c(=O)n(-c2ccccc2)n1C", "note": "(centres undefined)", "binding remaining, % of control": 21},
      {"smiles": "CCCOc1ccc(C2=CC(=O)C[C@H](c3ccc(OC)cc3)C2)cc1", "binding remaining, % of control": 143},
      {"smiles": "COc1ccc(NC(=O)[C@@H](NC(=O)c2ccccc2F)C(C)C)cc1S(=O)(=O)N1CCOCC1", "binding remaining, % of control": 84.7},
      {"smiles": "CCc1noc(C)c1C(=O)OC(C)C(=O)Nc1ccc2c(c1)OCO2", "note": "(centres undefined)", "binding remaining, % of control": 171},
      {"smiles": "O=C(COc1ccccc1)Nc1cc(S(=O)(=O)N2CCOCC2)ccc1N1CCCC1", "binding remaining, % of control": 128},
      {"smiles": "COc1ccc([C@H]2CC(=O)C=C(c3ccc4c5c(cccc35)CC4)C2)cc1", "binding remaining, % of control": 119},
      {"smiles": "COc1ccc(NC(=O)Cc2ccc(C)c(C)c2)cc1S(=O)(=O)N1CCCCC1", "binding remaining, % of control": 32.4},
      {"smiles": "CCCNC(=O)NC(=O)CN1C(=O)NC(C)(c2ccc(C)cc2)C1=O", "note": "(centres undefined)", "binding remaining, % of control": 160},
      {"smiles": "CCOC(=O)N1CCN(C(=O)c2ccc(CS(=O)Cc3ccc(C)cc3)o2)CC1", "note": "(centres undefined)", "binding remaining, % of control": 44.7},
      {"smiles": "CCOC(=O)c1c(N2C(=O)CC(Sc3ccccc3C(=O)O)C2=O)sc2c1CCCC2", "note": "(centres undefined)", "binding remaining, % of control": 41.4},
      {"smiles": "C=CCN(c1ccc(Br)cc1C(=O)OC)S(C)(=O)=O", "binding remaining, % of control": 115},
      {"smiles": "CCN(CC)C(=O)N1CCN(S(=O)(=O)c2ccc(C)cc2)CC1", "binding remaining, % of control": 112},
      {"smiles": "O=C(NCC1CCCCC1)c1ccc(Cl)c(S(=O)(=O)N2CCOCC2)c1", "binding remaining, % of control": 111},
      {"smiles": "O=C(c1ccc(N2C(=O)C3CC=C(Cl)CC3C2=O)cc1)N1CCCCC1", "note": "(centres undefined)", "binding remaining, % of control": 18.5},
      {"smiles": "O=S(=O)(c1ccc(F)cc1)N1CCC(O)(c2ccc3c(c2)OCO3)CC1", "binding remaining, % of control": 108},
      {"smiles": "Cc1cccc(N(C(=O)c2snc(C(N)=O)c2N)C(C(=O)NCC2CCCO2)c2ccc(N(C)C)cc2)c1C", "note": "(centres undefined)", "binding remaining, % of control": 22.8},
      {"smiles": "O=C(Cn1cc2c(n1)CCCC2)NCc1ccccn1", "binding remaining, % of control": 106},
      {"smiles": "COc1ccc(-c2cc(CNS(=O)(=O)c3ccc(NC(C)=O)cc3)on2)cc1", "binding remaining, % of control": 101},
      {"smiles": "CCOC(=O)N1CCN(Cc2nc(-c3ccc(C)cc3)no2)CC1", "binding remaining, % of control": 78.4},
      {"smiles": "CC(C)(C)Nc1nc2nonc2nc1NC(C)(C)C", "binding remaining, % of control": 147},
      {"smiles": "CCSc1nnc(NC(=O)c2ccc(F)c(S(=O)(=O)N3CCOCC3)c2)s1", "binding remaining, % of control": 127},
      {"smiles": "O=C(Nc1ncc([N+](=O)[O-])s1)c1cccs1", "binding remaining, % of control": 56.8},
      {"smiles": "O=C(/C=C/c1ccccc1Cl)NCCc1ccccc1", "binding remaining, % of control": 116},
      {"smiles": "O=C(CCC(=O)N1CCOCC1)NCc1cccc(C(F)(F)F)c1", "binding remaining, % of control": 64.2},
      {"smiles": "Cc1ncc([N+](=O)[O-])n1Cc1cccc(F)c1", "binding remaining, % of control": 40.3},
      {"smiles": "O=C(Nc1ccccc1F)C1CCCN(S(=O)(=O)c2cccc3cccnc23)C1", "note": "(centres undefined)", "binding remaining, % of control": 105},
      {"smiles": "CN(CC(=O)Nc1cccc(F)c1)C(=O)c1ccc(S(=O)(=O)N2CCCC2)cc1", "binding remaining, % of control": 21.6},
      {"smiles": "Cc1ccc(S(=O)(=O)N2CCN(C(=O)CNC(=O)c3ccc(Cl)cc3)CC2)cc1", "binding remaining, % of control": 219},
      {"smiles": "CCCc1cc(=O)[nH]c(SCC(=O)N2c3ccccc3CC2C)n1", "note": "(centres undefined)", "binding remaining, % of control": 126},
      {"smiles": "CCCCOc1ccc(C(=O)NCC(=O)N2CCN(C(=O)c3ccco3)CC2)cc1", "binding remaining, % of control": 23.6},
      {"smiles": "Cc1c(C(=O)NCCSCc2c(F)cccc2Cl)cnn1-c1ccc(Cl)cc1", "binding remaining, % of control": 144},
      {"smiles": "CCOC(=O)CSc1nnnn1-c1cc(OC)c(Cl)cc1OC", "binding remaining, % of control": 136}
    ]}
  ]
}
